# This is a sample that favours compounds with a hit; in the whole collection about 7.9% have one here.
# KB-V1 MDR tox = qHTS assay for MDR1-selective chemotherapeutics: Primary screen using the drug-selected MDR subline cells KB-V1; AID 1347076, 2019; Potency, µM (series often up to 46.1 µM), most hits filed as cytotoxic; KB-V1 MDR cells viability, CellTiter-Glo, 72 h; 400,000 tested, 3.4% active; also: % is scaled to controls: 0 for no effect and ±100 for the full control effect; nearly all actives have a fitted effect of over 60% in size
#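 Readout: CellTiter-Glo luminescence, 10 min after addition. Cells: KB-V1 MDR subline, 72 h at 37 degrees C with compound. Analysis: corrected, normalized data fitted to concentration-effect curves.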
# KB-3-1 cytotox = qHTS assay for MDR1-selective chemotherapeutics: Primary screen using the parental adenocarcinoma cell KB-3-1 | KB-3-1 viability, CellTiter-Glo ATP luminescence, 72 h | AID 1347075, 2019 | 400,000 tested, 1.4% active | Potency, µM (series often up to 46.1 µM), actives largely listed as cytotoxic; also: % is scaled to controls: 0 for no effect and ±100 for the full control effect; nearly all actives have a fitted effect of over 60% in size
#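 Parental KB-3-1 viability, qHTS format: 72 h compound exposure, 37 °C; CellTiter-Glo; media-only wells and DMSO plates as controls; concentration-effect fits on corrected data.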
# HT1080-NT tox = qHTS for induction of synthetic lethality in tumor cells producing 2HG: qHTS for the HT-1080-NT fibrosarcoma cell line; AID 686970, 2013; HT-1080-NT fibrosarcoma viability, CellTiter-Glo ATP luminescence, 48 h; Potency, µM (titrated, usually from 46.1 µM), without a hit: at the top dose activity, negative = less viability, actives largely listed as cytotoxic; 360,000 tested, 1.6% active;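 also: NT is the 2HG producing partner of a matched IDH1 knockdown line; 0% = DMSO-treated cells and -100% = media-only wells without cells; nearly all actives have a fitted effect of over 55% in size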
#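 Luminescent CellTiter-Glo readout after 48 hours of compound exposure at 37 degrees C defined viability of HT-1080-NT cells. Activity was normalized to DMSO wells and cell-free media wells; concentration-response curves were fitted and assigned curve classes.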
# SW480 rereplic = A quantitative high throughput screen for small molecules that induce DNA re-replication in SW480 colon adenocarcinoma cells. Potency, µM (series often up to 46.1 µM), for the others: at the highest dose re-replication activation, hits mostly activators. 340,000 tested, 1.8% active. SW480 DNA re-replication, Hoechst DNA content imaging, 48 h. AID 624297, 2012; also: % of control where 0% means no effect; nearly all actives have a fitted effect of over 55% in size
#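 Image-based read-out: total Hoechst fluorescence of nuclei (405 nm excitation, 500-530 nm emission), with hits raising the fraction of high-intensity nuclei. SW480 colon cells incubated 48 hr with compounds at 37 C.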
# MCF10A rerep = A quantitative high throughput screen for small molecules that induce DNA re-replication in MCF 10a normal breast cells; MCF 10A DNA re-replication, Hoechst nuclear intensity, 48 h; 350,000 tested, 2.9% active; Potency, µM (titrated, usually from 46.1 µM), without a hit: at the highest dose activity, positive = re-replication, most hits filed as activators; also: % of control where 0% means no effect; nearly all actives have a fitted effect of over 50% in size
# HT1080 IDH1KD tx = qHTS for induction of synthetic lethality in tumor cells producing 2HG: qHTS for the HT-1080-IDH1KD cell line | HT-1080 IDH1 knockdown viability, ATP luminescence, 48 h | 360,000 tested, 2% active | Potency, µM (titrated, usually from 46.1 µM), inactives show top-dose activity, negative = toxicity, hits mostly cytotoxic;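 also: 0% = DMSO wells and -100% = cell-free medium wells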
#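 Viability of IDH1-knockdown HT-1080 fibrosarcoma cells was assessed by CellTiter-Glo after 48 h at 37 °C with titrated compound; concentration-effect curves were classified by fit quality and response size.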
# Numbers without * were called inactive; i = inactive; ? = inconclusive; nt = no result shown; [ ] = dose if it differs, or a comment. Calls follow the shape of the dose curve; as a rule, active = well fitted curve in the direction sought with a large enough effect; inconclusive = small, poorly fitted or top-dose-only effect, or another doubt; inactive = no such curve, though single readings can be large; an effect the other way counts as inactive or inconclusive. Potency is read from the fitted curve at half-maximal effect.
SMILES,KB-V1 MDR tox,KB-3-1 cytotox,HT1080-NT tox,SW480 rereplic,MCF10A rerep,HT1080 IDH1KD tx
O=C(c1ccco1)N1CCN(c2nc(C(F)(F)F)nc3c2nnn3Cc2ccccc2)CC1,2.3µM*,?,?,17%,16%,?
CSc1nc2c(c(=O)n1Cc1ccccc1)SC(C)C2 (stereo not given),?,i,-2%,?,7%,-17%
COc1cc(/C=C/c2nc3ccccc3c(=O)[nH]2)ccc1O,?,i,-30%,nt,nt,?
N#C/C(=C\c1ccco1)C(=O)NCc1ccccc1,i,i,0%,-160%,-4%,1%
Cn1c(CNC(=O)CNC(=O)c2ccccc2)cc(=O)n(C)c1=O,i,i,8%,?,0%,11%
O=C(/C=C/c1ccco1)Nc1ccc2nn(-c3ccccc3)nc2c1,i,i,15%,3%,7.3µM*,10%
Cc1ccccc1Nc1nc(N)nc(COC(=O)c2cccc(S(=O)(=O)N(C)C)c2)n1,18µM*,i,6%,2%,?,7%
O=C(NCCc1ccc(Cl)cc1)c1ccc2nc[nH]c2c1,i,i,0%,-4%,17%,-1%
CCCCN(C)CCNC(=O)c1cc2c(-c3ccccc3F)nn(C)c2s1,i,i,18µM*,-1%,5%,?
Cc1ccc(S(=O)(=O)N(C)C)cc1NC(=O)CN1C(=O)NC(Cc2ccccc2)C1=O (stereo not given),i,i,6%,-3%,-1%,0%
O=C(CSc1nc2ccccc2[nH]1)N1CCOCC1,?,i,nt,nt,nt,nt
C=C(C)[C@@H]1C2=CC(C(=O)OC)=C(C[C@@H](C(=C)C)[C@H]3O[C@H]3C3=C[C@H]1OC3=O)O2,nt,nt,4µM*,nt,nt,3.5µM*
Cc1cc(-c2ccc(N3CCOCC3)cc2)nc2ccccc12,i,i,4%,?,21µM*,6%
CCCCn1c(CN(C)Cc2ccccc2)nc2c1c(=O)n(C)c(=O)n2C,2.3µM*,?,-9%,-10%,15%,-13%
CC(C)Sc1nnc([C@H](Cc2c[nH]c3ccccc23)NC(=O)OC(C)(C)C)o1,i,i,0%,-16%,328%[0.0737 µM],3%
CC1CCc2c(sc(NC(=O)CSc3ncn[nH]3)c2C#N)C1 (stereo not given),i,?,-26%,5%,18µM*,?
COc1ccc(Cl)cc1NC(=O)Nc1ccc(Br)cn1,i,i,?,?,1%,18µM*
CC(C)CCn1c(NCCc2ccccc2)nc2c1c(=O)n(C)c(=O)n2C,13µM*,?,-30%,-3%,20%,?
Cc1ccc(CCNS(=O)(=O)c2ccc3c(c2)CCN3C(=O)CCC(=O)O)cc1,i,i,nt,nt,nt,nt
CCc1nc2ccc(C(=O)NCC3CCCCC3)cn2c1N(CCC(C)C)CCN(C)C,i,i,18µM*,nt,nt,16µM*
C[C@H]1CN([C@@H](C)CO)C(=O)CCCn2cc(nn2)CO[C@@H]1CN(C)C(=O)Nc1ccc(-c2cccs2)cc1,?,i,20%,nt,nt,23%
Cc1cc(C)nc(-n2nc(C)cc2NC(=O)CN2CCCC(C)C2)n1 (stereo not given),i,i,1.3µM*,4%,?,2µM*
Cn1c(=O)c([N+](=O)[O-])c(NCCCn2ccnc2)c2ccccc21,i,i,0%,-16%,?,3%
N#Cc1ccccc1S(=O)(=O)Nc1ccc2c(c1)OCCO2,i,i,-1%,-58%,-1%,8%
Cc1ccc2c3c1C(=O)C(=O)N3C(C)(C)CC2C (stereo not given),i,i,7%,?,26µM*,14%
SMILES,KB-V1 MDR tox,KB-3-1 cytotox,HT1080-NT tox,SW480 rereplic,MCF10A rerep,HT1080 IDH1KD tx
CCN(CC(=O)Nc1cccc(S(=O)(=O)N(C)c2ccccc2)c1)Cc1cccs1,4.6µM*,?,-8%,-3%,17%,-3%
O=C(COC(=O)C1(c2ccc(F)cc2)CCCC1)N1CCc2ccccc21,21µM*,i,-3%,-54%,16%,-2%
CCOc1ccc(CN(C(=O)c2ccccn2)c2ccc(OC)c(Cl)c2)cc1,?,?,?,?,23µM*,?
O=C(OCC(=O)N1CCOCC1)c1ccc2[nH]c3c(c2c1)CCCC3,i,?,3%,?,-3%,-2%
COc1ccc2[nH]c(C)cc(=O)c2c1,i,i,12%,-3%,-1%,13%
Cc1csc2nc(COc3ccc(NC(=O)COc4ccc(F)cc4)cc3)cc(=O)n12,i,i,nt,nt,nt,nt
CCCn1c(SCc2nc(N)nc(N3CCCCC3)n2)nc2c1c(=O)n(C)c(=O)n2C,i,i,6%,-1%,11%,2%
CC(C)N1C(=O)NC2NC(=O)N(C(C)C)C21 (stereo not given),i,i,11%,nt,nt,1%

# Assay outcomes as filed in PubChem BioAssay.
